A selection: hits, their analogues and other compounds. The true share with any hit is near 6.8%.
T cruzi growth-1: T. cruzi proliferation inhibition. T. cruzi beta-gal in NIH3T3, GalScreen luminescence, 90 h. inhibition, % at 8.34 µM. actives 5.9% (n = 77,000);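 active = mean inhibition above about 93%, with at least 55% of replicates each passing it, limit read from the data, passing the limit was not always enough; inconclusive = only one of those two conditions holds; inactive = neither condition holds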
Pf Dd2 growth: P. falciparum Dd2 growth inhibition; SYBR Green, 72 h; stronger effect = lower value; activity change, % at 10 µM; actives 2.3% (n = 94,000); in the data active = activity change below about -80%; inconclusive = no clear call, values can overlap the other calls
C diff growth: C. difficile growth inhibition | Clostridium difficile clinical isolate growth, OD600, 24 h; stronger effect = lower value | growth activity, negative = inhibition, % at 16 µg/mL (by protocol) | actives 0.25% (n = 86,000) | AID 1259249;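 active = mean growth activity at or below -80% and every replicate also at or below -80%; inconclusive = mean at or below -80% but some replicate above -80%; inactive = mean growth activity above -80%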;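 note: 0% = DMSO wells and -100% = levofloxacin 16 µg/mL wells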
T cruzi growth-2: inhibitors of T. cruzi proliferation. T. cruzi beta-gal in NIH3T3, GalScreen luminescence, 90 h. actives 72% (n = 5,600). shares compounds with T cruzi growth-1. inhibition, % at 8.35 µM;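 active = mean replicate inhibition above about 95% and at least 55% of replicates individually reaching it, limit read from the data; inconclusive = only one of the two criteria is met; inactive = neither criterion is met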
T cruzi growth-3: Trypanosoma cruzi proliferation inhibition. shares compounds with T cruzi growth-1. T. cruzi beta-gal in NIH3T3, GalScreen luminescence, 90 h. inhibition, % at 2.09 µM. actives 21% (n = 5,600);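 active = mean inhibition above about 95%, with at least 55% of replicates also reaching it, limit read from the data; inconclusive = meets just one of the two conditions; inactive = meets neither condition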;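 note: plate controls were neutral control median for no effect and positive control median for full effect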
NIH3T3 tox: cytotoxicity in mouse NIH/3T3 fibroblasts; AID 651742; cytotoxicity (signal decrease), % at 8.35 µM; NIH/3T3 viability, CellTiter-Glo ATP luminescence, 90 h; actives 14% (n = 5,600); shares compounds with T cruzi growth-1;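 active = mean signal decrease across replicates above about 35% based on untreated-well scatter, with enough replicates individually passing, limit read from the data; inconclusive = no rule stated though some were filed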;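 note: 0% = median of neutral control wells and 100% = median of positive control wells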
3T3 cytotox 2: kills mouse NIH/3T3 fibroblasts. shares compounds with T cruzi growth-1. NIH/3T3 viability, CellTiter-Glo ATP luminescence, 90 h. inhibition, % at 24.9 µM. actives 56% (n = 5,600). AID 651744;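 active = mean loss of cell viability signal at or above a set limit, and enough replicates individually reaching it; inconclusive = meets only the mean limit or only the replicate share; inactive = meets neither condition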;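 note: 0% = median of neutral control wells and 100% = median of positive control wells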
An asterisk follows results filed as active; ? = inconclusive; · = no result shown; + = active, no number.

SMILES | T cruzi growth-1 | Pf Dd2 growth | C diff growth | T cruzi growth-2 | T cruzi growth-3 | NIH3T3 tox | 3T3 cytotox 2
OC[C@@H]1[C@H](c2ccc(-c3cccnc3)cc2)[C@@H]2CN(Cc3ccccn3)CCCCN12 | 94.8 | -45.2 | -3.9 | · | · | · | ·
C[C@@H]1CCCCO[C@H](CN(C)S(=O)(=O)c2ccc(Cl)cc2)[C@@H](C)CN([C@H](C)CO)C(=O)c2cc(NS(=O)(=O)c3ccc(Cl)cc3)ccc2O1 | 31.6 | -14.6 | -3.1 | · | · | · | ·
OC[C@@H]1[C@H](c2ccc(-c3ccccc3)cc2)[C@H]2CN(CCC(F)(F)F)CCCCN12 | 103.6* | -80.4* | 3.3 | 103.0* | 62.3 | 19.3 | 106.3*
CN1c2ccc(-c3ccccc3)cc2[C@H]2[C@H](CCN2C(=O)Cc2cccnc2)[C@@H]1CO | 107.3* | 9.3 | -7.0 | 110.7* | 96.6* | -24.0 | -13.1
COc1cccc(-c2ccc3c(c2)[C@@H]2[C@@H](CCN2C(=O)C2CCCC2)[C@@H](CO)N3)c1 | · | -77.4 | -7.3 | · | · | · | ·
C[C@H](CO)N1C[C@H](C)[C@@H](CN(C)Cc2ccc(-c3ccccc3)cc2)Oc2ccc(NC(=O)C3CCCCC3)cc2C1=O | 41.5 | -3.6 | · | · | · | · | ·
C[C@H](CO)N1C[C@H](C)[C@@H](CN(C)S(=O)(=O)c2ccc(F)cc2)Oc2c(NC(=O)CCCCCC(=O)Nc3ccccc3N)cccc2C1=O | · | -69.1 | -6.6 | · | · | · | ·
C[C@@H]1CN([C@H](C)CO)C(=O)c2cc(NC(=O)NC3CCCCC3)ccc2O[C@@H]1CN(C)Cc1ccc2c(c1)OCO2 | 22.4 | -30.1 | -4.9 | · | · | · | ·
C[C@@H]1CN([C@H](C)CO)S(=O)(=O)c2ccc(-c3ccc(F)cc3)cc2O[C@H]1CN(C)C(=O)Nc1ccc(F)cc1 | 114.2* | -45.2 | · | 105.6* | 46.8 | 38.5* | 73.9*
C[C@@H]1CCCCO[C@@H](CN(C)S(=O)(=O)c2ccccc2)[C@@H](C)CN([C@@H](C)CO)C(=O)c2cc(NS(=O)(=O)c3ccc(F)cc3)ccc2O1 | 85.4 | -64.3 | -4.3 | · | · | · | ·
COc1ccc(NC(=O)Nc2ccc3c(c2)C(=O)N([C@@H](C)CO)C[C@H](C)[C@H](CN(C)Cc2ccc(C(F)(F)F)cc2)OCCCC[C@@H](C)O3)cc1 | 96.0* | -29.6 | 10.0 | 104.8* | 101.9* | 15.8 | 6.5
C[C@@H]1CN([C@@H](C)CO)C(=O)c2cc(-c3ccccc3)cnc2O[C@@H]1CN(C)C(=O)Nc1ccccc1 | 18.9 | 55.4 | 46.9 | · | · | · | ·
C/C=C/c1ccc2c(c1)O[C@H](CN(C)Cc1ccccn1)[C@@H](C)CN([C@H](C)CO)S2(=O)=O | · | -9.3 | -3.3 | · | · | · | ·
Cc1ccc(S(=O)(=O)N(C)C[C@@H]2OCCCC[C@@H](C)Oc3ccc(NC(=O)c4ccccc4)cc3C(=O)N([C@H](C)CO)C[C@@H]2C)cc1 | -14.1 | -74.4 | · | · | · | · | ·
Cc1ccc(S(=O)(=O)N(C)C[C@H]2Oc3cc(C4=CCCC4)ccc3S(=O)(=O)N([C@@H](C)CO)C[C@@H]2C)cc1 | · | -50.3 | 3.8 | · | · | · | ·
C[C@@H]1CCCCO[C@@H](CN(C)S(=O)(=O)c2cccs2)[C@H](C)CN([C@@H](C)CO)C(=O)c2cc(NC(=O)Nc3ccccc3)ccc2O1 | 75.0 | · | 9.1 | · | · | · | ·
Cc1cccc(-c2ccc([C@H]3[C@H](CO)N4CCCCN(C(=O)c5cccnc5)C[C@@H]34)cc2)c1 | 115.7* | 27.3 | -3.2 | 102.0* | 41.8 | 38.8* | 32.0*
COc1ccc(CN2C[C@@H](C)[C@@H](OC)CN(C)C(=O)c3cc(NC(=O)c4nc5ccccc5s4)ccc3OC[C@H]2C)cc1 | · | -79.1 | · | · | · | · | ·
C[C@H]1CN([C@@H](C)CO)C(=O)c2cc(NC(=O)Cc3cn(C)c4ccccc34)ccc2O[C@@H]1CN(C)Cc1ccncc1 | ? | -15.4 | -4.2 | 33.5 | -25.2 | 6.1 | 29.8*
C[C@@H]1CCCCO[C@H](CN(C)C(=O)CCC(F)(F)F)[C@H](C)CN([C@H](C)CO)C(=O)c2cc(N(C)C)ccc2O1 | 37.8 | · | -0.7 | · | · | · | ·
CN1C(=O)c2cc(NC(=O)c3ccccc3)ccc2OC[C@@H]2O[C@H](CC(=O)NCC3CC3)CC[C@H]21 | 36.2 | -21.6 | 3.4 | · | · | · | ·
CC(C)CC#Cc1ccc2c(c1)O[C@H](CN(C)C(=O)Cc1ccccn1)[C@@H](C)CN([C@H](C)CO)S2(=O)=O | 19.1 | -69.8 | -7.2 | · | · | · | ·
C[C@@H]1CN([C@H](C)CO)S(=O)(=O)c2ccc(-c3cccc(F)c3)cc2O[C@H]1CN(C)C(=O)Nc1cc(F)ccc1F | 114.5* | -43.5 | 6.5 | 96.3* | 77.9 | 64.1* | 80.8*
O=C(C1CCCC1)N1C[C@@H]2N[C@H](C1)C2c1ccc(-c2cncnc2)cc1 (stereo partly specified) | · | -9.4 | 3.4 | · | · | · | ·
COc1ccc2c3c([nH]c2c1)[C@H](CO)N(C(=O)Nc1ccc(F)cc1)CC31CN(S(=O)(=O)c2cn(C)cn2)C1 | · | 3.7 | -3.3 | · | · | · | ·
SMILES | T cruzi growth-1 | Pf Dd2 growth | C diff growth | T cruzi growth-2 | T cruzi growth-3 | NIH3T3 tox | 3T3 cytotox 2
COc1ccc(-c2ccc([C@H]3[C@H](CO)N4CCCCN(C(=O)c5ccc6c(c5)OCO6)C[C@@H]34)cc2)cc1 | 110.7* | -46.9 | 4.7 | 100.3* | 61.6 | 32.4 | 90.4*
O=C(Nc1cccc(F)c1)N1CCCCN2[C@H](CO)[C@H](c3ccc(C#Cc4ccccc4)cc3)[C@H]2C1 | 70.8 | -63.4 | 18.6 | · | · | · | ·
CCCNC(=O)[C@H]1[C@H](CO)[C@H]2Cn3c(ccc(-c4ccccc4)c3=O)[C@@H]1N2C(=O)CC1CC1 | 106.2* | -13.9 | -2.5 | 81.7 | 2.9 | 3.1 | -7.7
C[C@@H]1CCCCO[C@@H](CN(C)C(=O)Nc2ccc(C(F)(F)F)cc2)[C@H](C)CN([C@@H](C)CO)C(=O)c2cc(NC(=O)C3CCCCC3)ccc2O1 | 93.8 | -50.2 | 4.8 | · | · | · | ·
OC[C@@H]1[C@@H](c2ccc(Br)cc2)[C@H]2CN(Cc3ccccn3)CCCCN12 | 66.6 | 2.8 | -4.4 | · | · | · | ·
C[C@@H]1CN([C@@H](C)CO)S(=O)(=O)c2ccc(C#CCN(C)C)cc2O[C@H]1CN(C)Cc1ccncc1 | 107.0* | -35.5 | -0.9 | 108.0* | ? | 27.2 | 45.6*
C[C@@H]1CN([C@H](C)CO)C(=O)CCCn2cc(nn2)CO[C@@H]1CN(C)C(=O)Nc1ccc(C(C)(C)C)cc1 | 122.3* | 1.5 | -1.8 | 101.0* | -47.5 | -2.4 | 5.8
C[C@H](CO)N1C[C@H](C)[C@H](CN(C)Cc2ccc(Oc3ccccc3)cc2)Oc2ccc(NC(=O)CCCN(C)C)cc2C1=O | -83.2 | -27.5 | 6.2 | · | · | · | ·
CCCN(C)C[C@H]1OCCCC[C@H](C)Oc2ccc(NS(=O)(=O)c3cn(C)cn3)cc2C(=O)N([C@H](C)CO)C[C@H]1C | 11.7 | -27.4 | 0.7 | · | · | · | ·
C[C@H](CO)N1C[C@H](C)[C@H](CN(C)Cc2cccc3c2OCCCO3)OCc2cn(nn2)CCCC1=O | -7.5 | -18.1 | -1.8 | · | · | · | ·
